Compound activity (PubChem)
Most compounds without a hit are left out; they make up all but 2.1% or so of the library.
MsrA inh: inhibitors of bovine MsrA; purified bovine MsrA, absorbance read-out; inhibition, % at 15.5 µM; 360,000 tested, 0.75% active; in the data active = inhibition above about 4.5%
SMARCA2 act: SMARCA2 function activation, primary screen; MG213 cells, MMTV-luciferase reporter, dexamethasone, overnight; activation, % at 9.1 µM; 370,000 tested, 1% active; AID 652017; in the data active = activation above about 7.8%
ABCB6 inh 2: human ABCB6 transporter inhibition | fluorescence ratio to DMSO, % at 10 µM | Q9NP58 | K562-ABCB6 porphyrin accumulation, flow cytometry, 1 h; hits give low values | 360,000 tested, 0.19% active | AID 602162;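 active = fluorescence ratio to DMSO below 75%, the collection mean minus 3 SD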;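 also: signal is porphyrin accumulated inside mitochondria; lower ratio means ABCB6 inhibition with less porphyrin fluorescence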
Target sequence (Q9NP58 whole entry, looked up): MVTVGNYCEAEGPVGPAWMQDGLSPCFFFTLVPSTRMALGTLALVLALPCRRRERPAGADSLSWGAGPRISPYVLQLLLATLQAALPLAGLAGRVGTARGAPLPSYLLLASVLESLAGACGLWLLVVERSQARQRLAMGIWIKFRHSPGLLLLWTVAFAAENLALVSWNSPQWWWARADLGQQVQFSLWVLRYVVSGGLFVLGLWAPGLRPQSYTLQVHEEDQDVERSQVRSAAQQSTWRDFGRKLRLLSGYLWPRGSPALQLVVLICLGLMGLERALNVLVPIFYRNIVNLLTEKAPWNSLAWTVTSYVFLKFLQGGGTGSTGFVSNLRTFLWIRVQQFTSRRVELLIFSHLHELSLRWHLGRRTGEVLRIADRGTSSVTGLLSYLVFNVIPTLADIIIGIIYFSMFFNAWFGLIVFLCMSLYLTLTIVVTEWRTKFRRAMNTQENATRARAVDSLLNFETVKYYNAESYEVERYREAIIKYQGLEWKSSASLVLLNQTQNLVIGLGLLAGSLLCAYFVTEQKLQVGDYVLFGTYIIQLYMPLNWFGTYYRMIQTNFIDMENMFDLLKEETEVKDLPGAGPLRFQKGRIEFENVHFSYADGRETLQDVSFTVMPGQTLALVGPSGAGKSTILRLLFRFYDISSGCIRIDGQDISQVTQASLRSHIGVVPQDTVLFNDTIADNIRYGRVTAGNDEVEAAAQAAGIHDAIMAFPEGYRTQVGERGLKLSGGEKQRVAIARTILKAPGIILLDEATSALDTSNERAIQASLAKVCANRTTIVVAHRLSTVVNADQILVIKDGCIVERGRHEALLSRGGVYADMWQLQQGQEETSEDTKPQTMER
bovine MsrA act: activates bovine MsrA enzyme; purified bovine MsrA, absorbance read-out; activation, % at 10.6 µM; 360,000 tested, 0.3% active; AID 602163; in the data active = activation above about 7.5%
Hits are given with their value; 0 = inactive; - = no result given.

SMILES | MsrA inh | SMARCA2 act | ABCB6 inh 2 | bovine MsrA act
Cc1nc(N)sc1C(=O)N/N=C/c1ccc([N+](=O)[O-])cc1 | 0 | 0 | 0 | 0
CCN(c1ccc(OC)cc1)S(=O)(=O)c1nnc(NC(=O)c2ccco2)s1 | 4.6 | 0 | 0 | 0
COC(=O)c1cc(-c2cccs2)c(=O)n2c1CCC2 | - | 0 | - | -
O=C(NCCNc1ccc([N+](=O)[O-])cc1)c1cc(F)c(F)cc1Cl | 0 | 0 | 0 | 0
CC(C)(C)C(=O)OC12CCCN(C1)/C(=C/c1ccc(Cl)cc1)C2 (centres undefined) | - | 0 | - | -
O=C(Nc1ccccc1Oc1ccccc1)c1ccccc1F | 0 | 9.5 | 0 | 0
O=C(c1ccc2c(=O)n(Cc3ccccc3)c(=S)[nH]c2c1)N1CCOCC1 | 0 | 0 | 0 | 0
COc1ccccc1NS(=O)(=O)c1cccc(C(=O)N/N=C/c2c(C)nn(-c3ccccc3)c2N2CCCC2)c1 | 0 | 0 | 74.0 | 0
C=C1C(=O)[C@]23C[C@H]1CC[C@H]2[C@]1(C)[C@@H](OC(C)=O)CC[C@@](C)(C(=O)O)[C@H]1C[C@@H]3OC(C)=O | 0 | 7.9 | 0 | 0
O=C(Nc1ccc(NC(=O)c2cc([N+](=O)[O-])ccc2N2CCOCC2)cc1)c1cccs1 | 4.6 | 0 | 0 | 0
CCOC(=O)c1cc(-c2ccc(/C=N\n3cnnc3)o2)ccc1Cl | 5.6 | 0 | 0 | 0
CC1=C2NC(N)=[N+](Cc3ccccc3)CC2n2c(=O)n(-c3ccccc3)c(=O)n2C1 (centres undefined) | - | 0 | - | -
COC(=O)[C@H](C)N(Cc1cn(Cc2ccccc2)nn1)S(=O)(=O)c1ccccc1Br | - | 7.8 | - | -
Cc1cccc([C@@H](NC(=O)OC(C)(C)C)C(=O)OC(C)(C)C)c1 | 0 | 0 | 68.0 | 0
O=C(CSC1=NCCS1)Nc1nc2c(s1)CCCC2 | 0 | 7.9 | 0 | 0
CCc1cc2c(=O)c(Oc3ccccc3F)c(C)oc2c(CN(C)C)c1O | 6.7 | 0 | 0 | 0
CCc1cccc2c(C(=O)CN3C(=O)NC4(CCCCC4)C3=O)c[nH]c12 | 0 | 0 | 0 | 0
Cc1cccnc1C(NC(=O)C1CCN(Cc2ccc(Oc3ccccc3)cc2)CC1)c1ccccc1 (centres undefined) | - | - | 0 | 0
CCOC(=O)c1sc(=S)[nH]c1C | 0 | 0 | 0 | 8.4
C[C@@H]1CN([C@H](C)CO)C(=O)c2cc(Br)cnc2O[C@H]1CN(C)Cc1ccccc1F | 0 | 0 | - | -
O=C(O)c1cccc(Nc2cc(Cl)c3nonc3c2[N+](=O)[O-])c1 | 4.6 | 0 | 0 | 0
COc1cccc(/C=C2\CC3(OC(=O)c4ccc(Cl)cc4)CCCN2C3)c1 (centres undefined) | - | 0 | - | -
O=C(ONc1ccc(N=NC(=O)c2ccccc2O)cc1)c1ccccc1 | 0 | 0 | 0 | 0
CCOc1ccccc1N(CC(=O)Nc1ccc(S(=O)(=O)N2CCOCC2)cc1)S(=O)(=O)c1ccccc1 | - | - | 0 | 0
CN(c1ccccc1)S(=O)(=O)c1cc(C(=O)OCC(=O)c2c(N)n(C)c(=O)n(C)c2=O)ccc1Cl | 0 | 0 | 0 | 0
SMILES | MsrA inh | SMARCA2 act | ABCB6 inh 2 | bovine MsrA act
CC(=O)OC(C=C(C)C)C/C(C)=C/COc1c2ccoc2cc2oc(=O)ccc12 (centres undefined) | 12.5 | 0 | 0 | 0
COc1cccc(N2CCN(C(=O)COc3cc(=O)n(C)c4ccccc34)CC2)c1 | - | 0 | - | -
CC(=C1C(=O)c2ccccc2C1=O)N1CCc2ccccc2C1 | 0 | 7.9 | 0 | 0
COc1ccc(N(CC(C)C)S(=O)(=O)c2nnc(NC(=O)c3ccco3)s2)cc1 | 5.3 | 0 | 0 | 0
C[C@H](O)[C@@H]1CN2CCc3c([nH]c4c(-c5ccc6c(c5)OCO6)cccc34)[C@@H]2C[C@@H]1N(C)C(=S)NCCc1ccccc1 | - | 0 | - | -
O=C(NCCN1CCOCC1)c1c(Cl)cccc1Cl | 0 | 0 | 0 | 0
C[C@@H](CO)N(CCc1cn(Cc2ccccc2)nn1)S(=O)(=O)c1ccccc1Br | - | 0 | - | -
Cc1cc2cc(C(c3nnnn3CC3CCCO3)N3CCCc4ccccc43)c(=O)[nH]c2cc1C (centres undefined) | 4.6 | 0 | 0 | 0
Cc1ccc(S(=O)(=O)NCCN=C(CN2CCCC2)NS(=O)(=O)c2ccc(C)cc2)cc1 | 0 | 0 | 66.0 | 0
CN(Cc1ccccc1)C(=O)OCc1cn(Cc2cc(F)ccc2F)nn1 | - | 0 | - | -
CCN(CC)c1ccc(C=Nn2c(C)nnc2C)cc1 | - | 0 | - | -
CCOC(=O)CSc1nc(-c2ccc3c(c2)OCO3)ccc1C#N | 0 | 0 | 0 | 0
O=C(NC1(C(=O)NC2CCCC2)CCCCC1)c1ccc2c(c1)OCO2 | 0 | 0 | 69.0 | 0
CN(CCOC(=O)c1cc2ccccc2o1)C1CN(Cc2cn(Cc3ccccc3F)nn2)S(=O)(=O)C1 (centres undefined) | - | 0 | - | -
